Bioassay records (PubChem BioAssay)
TDP1 cell noCPT: qHTS for Inhibitors of human tyrosyl-DNA phosphodiesterase 1 (TDP1): qHTS in cells in absence of CPT | DT40 Tdp1-/- hTDP1 cells, no CPT, ATP luminescence, 48 h | Potency, µM (titrated, usually from 46.2 µM), for the others: at the highest dose activity change, negative = growth inhibition, hits mostly inhibitors | hit rate 15% among 420,000; note: nearly all actives have a fitted effect of over 55% in size
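Compound effects on proliferation are scored in DT40 Tdp1-/-;hTDP1 cells in the absence of CPT. ATP levels (CellTiter-Glo luminescence) are recorded after a ≥48 hr, 37 °C incubation.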
HT1080-NT tox: kills 2HG-producing HT-1080-NT fibrosarcoma cells; HT-1080-NT fibrosarcoma viability, CellTiter-Glo ATP luminescence, 48 h; Potency, µM (titrated, usually from 46.1 µM), for the others: at the highest dose activity, negative = less viability, usual class: cytotoxic; hit rate 1.6% among 360,000; AID 686970;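 note: NT is the 2HG producing partner of a matched IDH1 knockdown line; 0% = DMSO-treated cells and -100% = media-only wells without cells; nearly all actives have a fitted effect of over 55% in size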
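A 48-hour cytotoxicity screen used HT-1080-NT cells plated 2 hours before compound delivery. ATP-based CellTiter-Glo luminescence measured viability, normalized to DMSO and no-cell controls.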
KB-V1 cytotox: kills drug-selected multidrug resistant KB-V1 cells; KB-V1 MDR cells viability, CellTiter-Glo, 72 h; Potency, µM (series often up to 46.1 µM), most hits filed as cytotoxic; hit rate 3.4% among 400,000; AID 1347076; note: nearly all actives have a fitted effect of over 60% in size
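Drug-selected KB-V1 cells, grown in DMEM lacking phenol red with 10% FBS, receive compound titrations; after three days at 37 degrees C, surviving cell ATP is quantified by CellTiter-Glo luminescence and responses normalized and curve-fitted.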
DT40 TDP1 CPT: DT40-hTDP1 cell growth loss with CPT; chicken DT40 Tdp1-/-;hTDP1 cells + 20 nM CPT, ATP luminescence, 48 h; hit rate 12% among 420,000; Potency, µM (top dose mostly 46.2 µM), inactives show top-dose activity change, negative = growth inhibition, hits mostly inhibitors; note: nearly all actives have a fitted effect of over 55% in size
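Cell growth measured by CellTiter-Glo luminescence after a minimum 48 h, 37 C compound exposure with 20 nM CPT in Tdp1-knockout DT40 cells stably expressing hTDP1, seeded 400/well; qHTS titration format.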
HT1080 IDH1KD tx: HT-1080 IDH1 knockdown cell toxicity (counter line); hit rate 2% among 360,000; HT-1080 IDH1 knockdown viability, ATP luminescence, 48 h; AID 686971; Potency, µM (doses to about 46.1 µM), inactives show top-dose activity, negative = toxicity, usual class: cytotoxic;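 note: 0% = DMSO wells and -100% = cell-free medium wells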
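In this qHTS, HT-1080 cells depleted of IDH1 are exposed for 48 h at 37 °C to compound titrations. Toxicity is scored from CellTiter-Glo luminescence, with DMSO as full viability and medium alone as none.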
KB-3-1 cytotox: KB-3-1 parental cell cytotoxicity | hit rate 1.4% among 400,000 | Potency, µM (highest dose often 46.1 µM), most hits filed as cytotoxic | KB-3-1 viability, CellTiter-Glo ATP luminescence, 72 h; note: nearly all actives have a fitted effect of over 60% in size
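KB-3-1 parental drug-naive adenocarcinoma cells in DMEM/10% FBS, incubated 72 h at 37 C with pin-transferred compounds across a concentration series. Viability by CellTiter-Glo luminescence; concentration-response curves fitted after normalization.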
The depositor's hits bear a star; [ ] = dose if it differs, or a comment. The list is not random: actives were taken first. Their share in the collection is about 19%. Calls come from the whole dose curve; as a rule, active = well fitted curve in the direction sought with a large enough effect; inconclusive = small, poorly fitted or top-dose-only effect, or another doubt; inactive = no such curve, though single readings can be large; an effect the other way counts as inactive or inconclusive. Unless noted, % is set by controls: 0 for no effect and ±100 for the full control effect; potency is the fitted concentration of half-maximal effect.

CS(=O)(=O)Nc1ccc([N+](=O)[O-])cc1OC1CCCCC1 was read as TDP1 cell noCPT inconclusive and DT40 TDP1 CPT -1%[92.5 µM].
`Cc1[nH]n(-c2ccc([N+](=O)[O-])cc2)c(=O)c1C=NCCc1c(C)[nH]c2ccccc12` gave TDP1 cell noCPT 16µM*, HT1080-NT tox -23%, KB-V1 cytotox 16µM*, DT40 TDP1 CPT 16µM*, HT1080 IDH1KD tx -23% and KB-3-1 cytotox inactive.
CC1(C)Cc2ccccc2-c2nnc(-c3ccco3)n21 was read as TDP1 cell noCPT -13%, HT1080-NT tox 11%, KB-V1 cytotox inactive, DT40 TDP1 CPT -16%, HT1080 IDH1KD tx 0% and KB-3-1 cytotox inactive.
Screening Cc1ccc(NC(=O)CCn2cccn2)cc1Cl returned TDP1 cell noCPT 8%, KB-V1 cytotox inactive, DT40 TDP1 CPT 9% and KB-3-1 cytotox inactive.
`COc1ccccc1Nc1nc(-c2cccc([N+](=O)[O-])c2)nc2ccccc12` gave TDP1 cell noCPT 18µM*, HT1080-NT tox -6%, KB-V1 cytotox inactive, DT40 TDP1 CPT 23µM*, HT1080 IDH1KD tx 10% and KB-3-1 cytotox inactive.
COC(=O)CCCCCCCC(=O)Nc1nnc(C(F)(F)F)s1 was read as TDP1 cell noCPT -13%, HT1080-NT tox 24%, KB-V1 cytotox inconclusive, DT40 TDP1 CPT 0%, HT1080 IDH1KD tx 10% and KB-3-1 cytotox inactive.
Cc1cc(/C=N/NC(=O)c2cccc(F)c2)c(C)n1-c1ccccc1 was read as TDP1 cell noCPT 29µM*, HT1080-NT tox -29%, KB-V1 cytotox inactive, DT40 TDP1 CPT inconclusive, HT1080 IDH1KD tx -28% and KB-3-1 cytotox inactive.
Screening COc1cccc(NC(=O)Nc2cc(-c3cn4cccnc4n3)ccc2OC)c1 returned KB-V1 cytotox inactive and KB-3-1 cytotox inactive.
`COc1ccc(NC(=O)c2c(C)oc3ccc(O)c(CN4CCCC4)c23)cc1Cl` gave TDP1 cell noCPT inconclusive, KB-V1 cytotox inactive, DT40 TDP1 CPT inconclusive and KB-3-1 cytotox inactive.
`c1ccc(-c2oc3ncnc(NCCN4CCOCC4)c3c2-c2ccccc2)cc1` gave TDP1 cell noCPT inconclusive, HT1080-NT tox inconclusive, KB-V1 cytotox inactive, DT40 TDP1 CPT inconclusive, HT1080 IDH1KD tx -17% and KB-3-1 cytotox inactive.
CC(C)(C)OC(=O)N1CCC[C@H]1c1nnc(SCc2ccc(Cl)cc2Cl)o1 was read as TDP1 cell noCPT 15µM*, HT1080-NT tox -30%, KB-V1 cytotox inconclusive, DT40 TDP1 CPT inconclusive, HT1080 IDH1KD tx inconclusive and KB-3-1 cytotox inactive.
`CC(=O)Nc1ccc(C(=O)N/N=C/c2cc(Br)cc(Br)c2O)cc1` gave TDP1 cell noCPT 10µM*, HT1080-NT tox inconclusive, KB-V1 cytotox inactive, DT40 TDP1 CPT 12µM*, HT1080 IDH1KD tx inconclusive and KB-3-1 cytotox inactive.
Screening CCc1cc2cc(C)cc(C)c2nc1SCC(=O)N1CCN(C(=O)c2ccco2)CC1 returned TDP1 cell noCPT inconclusive, HT1080-NT tox 0%, KB-V1 cytotox 23µM*, DT40 TDP1 CPT inconclusive, HT1080 IDH1KD tx -1%[9.24 µM] and KB-3-1 cytotox inconclusive.
`O=C(Nc1nc2c(F)cc(F)cc2s1)C1CCN(C(=O)c2ccc(F)cc2)CC1` gave TDP1 cell noCPT inconclusive, HT1080-NT tox 7%, KB-V1 cytotox inactive, DT40 TDP1 CPT inconclusive, HT1080 IDH1KD tx 8% and KB-3-1 cytotox inactive.
`Cc1ccccc1C1c2[nH]c3ccccc3c2C[C@H]2C(=O)N(c3ccccc3C(=O)NCCN3CCOCC3)C(=O)N12` (stereo partly specified) gave TDP1 cell noCPT inconclusive, HT1080-NT tox -3%, KB-V1 cytotox inactive, DT40 TDP1 CPT inconclusive, HT1080 IDH1KD tx -2% and KB-3-1 cytotox inactive.
For Cc1cc(C(=O)COC(=O)c2ccc[nH]c2=O)c(C)n1-c1ccccc1 the results were TDP1 cell noCPT -26%, HT1080-NT tox 0%, KB-V1 cytotox 18µM*, DT40 TDP1 CPT -22%, HT1080 IDH1KD tx -1% and KB-3-1 cytotox inactive.
Screening Cc1cccc(N2CCn3c2nc2c3c(=O)n(CCCc3ccccc3)c(=O)n2C)c1 returned TDP1 cell noCPT inconclusive and DT40 TDP1 CPT -26%.
Screening COc1ncc(-c2ccc(N3C(c4ccc([N+](=O)[O-])cc4)=Cc4ccccc4C3CC(C)=O)cc2)cn1 (stereo unspecified) returned TDP1 cell noCPT inconclusive, HT1080-NT tox 5%, KB-V1 cytotox inactive, DT40 TDP1 CPT inconclusive, HT1080 IDH1KD tx 12% and KB-3-1 cytotox inactive.
For CCOC(=O)C[C@H]1c2cc(F)ccc2S(=O)(=O)N1c1ccccc1 the results were TDP1 cell noCPT inconclusive, HT1080-NT tox 0%, KB-V1 cytotox inconclusive, DT40 TDP1 CPT inconclusive, HT1080 IDH1KD tx 0% and KB-3-1 cytotox inactive.
For Cc1ccccc1-c1nn(-c2ccc(F)cc2F)cc1CNCC(C)O (stereo unspecified) the results were TDP1 cell noCPT inconclusive, HT1080-NT tox -1%, KB-V1 cytotox inactive, DT40 TDP1 CPT -28%, HT1080 IDH1KD tx -10% and KB-3-1 cytotox inactive.
For CCOc1ccccc1NC(=O)Cn1c(=O)n(Cc2ccco2)c(=O)c2ccc(C(=O)NC3CCCC3)cc21 the results were TDP1 cell noCPT 23µM*, KB-V1 cytotox inactive, DT40 TDP1 CPT inconclusive and KB-3-1 cytotox inactive.
`COCCNC(=O)/C(C#N)=C1\N=C(N)c2ccccc21` gave TDP1 cell noCPT inconclusive, HT1080-NT tox 0%, KB-V1 cytotox inconclusive, DT40 TDP1 CPT inconclusive, HT1080 IDH1KD tx -1% and KB-3-1 cytotox inactive.
Screening FC(F)Sc1ccc(-n2cc(-c3ccccc3)[n+]3c2CCC3)cc1 returned TDP1 cell noCPT 4.1µM*, HT1080-NT tox -2%, KB-V1 cytotox inactive, DT40 TDP1 CPT 5.8µM*, HT1080 IDH1KD tx -25% and KB-3-1 cytotox 15µM*.
